# Data from PubChem BioAssay (EPA / NIEHS).
# “And” between values parts separate entries of the source, which are not always exact repeats. Identical values can stand only once. The source made the active and inactive calls. Rule for the calls: active = hit-call score of the fitted dose curve at least 0.9, where 1 is the maximum; inactive = score below 0.9.
# Read-out: Interleukin-1 alpha (IL1a), IL1A (gene 3552)
# Test: BSK_LPS_IL1a: BioMAP Diversity Plus: LPS Assay for Interleukin-1 alpha (IL1a) Biomarker Activity (AID 2283080)
# Conditions: primary human HUVEC with PBMC; actives raise or lower the signal
# Description: BSK_LPS is a cell-based, multiplexed-readout assay that uses umbilical vein endothelium and peripheral blood mononuclear cells, a human vascular primary cell co-culture, with measurements taken at 24 hours after chemical dosing in a 96-well plate.BSK_LPS_IL1a is an assay component measured in the BSK_LPS assay. It measures IL-a antibody related to regulation of gene expression using ELISA technology.Data from the assay component BSK_LPS_IL1a was analyzed into 1 assay endpoint. This assay endpoint, BSK_LPS_IL1a, was analyzed with bidirectional fitting relative to DMSO as the negative control and baseline of activity. Using a type of binding reporter, gain or loss-of-signal activity can be used to understand changes in the signaling as they relate to the gene IL1A. Furthermore, this assay endpoint can be referred to as a primary readout, because this assay has produced multiple assay endpoints where this one serves a signaling function. To generalize the intended target to other relatable targets, this assay endpoint is annotated to the cytokine intended target family, where the subfamily is interleukins.
# The levels of cell surface (or secreted, indicated by the prefix "s") biomarker endpoints were measured by ELISA. Overt cytotoxicity to cells in confluent adherent cultures (all systems other than the BT system) was assessed by measuring total protein levels using sulforhodamine B (SRB) staining in parallel cultures at the time of biomarker measurements, indicated as SRB endpoints. For proliferation assays for adherent cell types, individual cell types are cultured at sub-confluence and relative cell numbers quantified by SRB staining at time points optimized for each system (48 h: 3C and CASM3C systems; 72 h: BT and HDF3CGF systems; 96 h: SAg system). SRB was performed by staining cells with 0.1% SRB after fixation with 10% TCA and reading wells at 560 nm.Viability and proliferation of PBMC (T cells) was quantified by Alamar Blue reduction for the SAg and BT systems. For PBMC viability (referred to as PBMC Cytotoxicity within the assay endpoint names), cells were plated (75,000/well in a 96-well plate) and then chemical samples added for 1 h before addition of activators, SEB and TSST-1 (20 ng/mL final concentration each). Cells were incubated for 90 h. Then, Alamar Blue (20 uL/well) (Invitrogen, Cat DAL1100) was added for 6 h, and the plates were read with a fluorescence microplate reader at 546/580 nm (excitation/emission). For PBMC proliferation, cells were plated and activated as above but incubated for only 16 h prior to addition of Alamar Blue. Plates were read after 6 h.
Compound,outcome,AC50
C=CCOC(Cn1ccnc1)c1ccc(Cl)cc1Cl (stereo not given),inactive,
CCOC(=O)c1ccc(O)cc1,inactive,
CCCN(CCC)c1c([N+](=O)[O-])cc(C(F)(F)F)c(N)c1[N+](=O)[O-],inactive,
CC(=O)S[C@@H]1CC2=CC(=O)CC[C@]2(C)[C@H]2CC[C@@]3(C)[C@@H](CC[C@@]34CCC(=O)O4)[C@H]12,,12.4 µM (active)
COC(=O)c1ccc(CNS(C)(=O)=O)cc1S(=O)(=O)NC(=O)Nc1nc(OC)cc(OC)n1,inactive,
CCOC(=O)COc1cc(-n2ncc(C(F)(F)F)c(C)c2=O)c(F)cc1Cl,inactive,
N[C@@H](Cc1cc(I)c(Oc2ccc(O)c(I)c2)c(I)c1)C(=O)O,inactive,
COCCO,inactive,
c1ccc(Nc2ccccc2)cc1,inactive,
C#C[C@]1(O)CC[C@H]2[C@@H]3CCC4=CC(=O)CC[C@@H]4[C@H]3CC[C@@]21CC,inactive,
C[C@]12CC[C@@H]3c4ccc(O)cc4C[C@@H](CCCCCCCCCS(=O)CCCC(F)(F)C(F)(F)F)[C@H]3[C@@H]1CC[C@@H]2O (stereo not given in full),inactive,
CCN(Cc1c(F)cccc1Cl)c1c([N+](=O)[O-])cc(C(F)(F)F)cc1[N+](=O)[O-],inactive,
CCC(C)OC(=O)N1CCCCC1CCO (stereo not given),inactive,
C#CCOC(=O)[C@@H](C)Oc1ccc(Oc2ncc(Cl)cc2F)cc1,inactive,
CC(C)(c1ccc(O)cc1)c1ccc(O)cc1,inactive,
OB(O)O,inactive,
N#CSCSc1nc2ccccc2s1,,1.51 µM (active) and 4.83 µM (active)
CCCOC(=O)c1ccc(C(=O)OCCC)nc1,inactive,
CCOC(=O)C(C)Oc1ccc(Oc2cnc3cc(Cl)ccc3n2)cc1 (stereo not given),inactive,
CCCOC(=O)NCCCN(C)C,inactive,

Compound,outcome,AC50
CCCCOCCOCCOCc1cc2c(cc1CCC)OCO2,inactive,
S=C(S)NCCNC(=S)S.[Mn+2].[S-]C([S-])=NCCN=C([S-])[S-].[Zn+2],inactive,
COC(=O)c1ccc(I)cc1S(=O)(=O)NC(=O)Nc1nc(C)nc(OC)n1,inactive,
COC(=O)c1c(Cl)nn(C)c1S(=O)(=O)NC(=O)Nc1nc(OC)cc(OC)n1,inactive,
Cc1nn(C)c(Oc2ccccc2)c1C=NOCc1ccc(C(=O)OC(C)(C)C)cc1,,13.2 µM (active)
COC(=O)c1ccccc1C(=O)O,inactive,
Oc1ccc(C(c2ccc(O)cc2)C(Cl)(Cl)Cl)cc1,,24.8 µM (active)
COC(=O)c1cccc(C)c1S(=O)(=O)NC(=O)Nc1nc(OCC(F)(F)F)nc(N(C)C)n1,inactive,
CCCCC(CC)CN1C(=O)C2C3C=CC(C3)C2C1=O (stereo not given),inactive,
COC(=O)c1ccccc1S(=O)(=O)NC(=O)Nc1nc(OC(F)F)cc(OC(F)F)n1,inactive,
O=C(O)C1(C(=O)Nc2ccc(Cl)cc2Cl)CC1,inactive,
CC(C)CCCCCCc1ccc(O)cc1,,6.77 µM (active)
CCCCOC(=O)[C@@H](C)Oc1ccc(Oc2ccc(C(F)(F)F)cn2)cc1,inactive,
O=C(O)c1ccccc1,inactive,
CCCN(CCC)C(=O)SCC,inactive,
CCC(O)=C1C(=O)CC(C(=O)O)CC1=O (stereo not given),inactive,
CCCCCOC(=O)COc1cc(N2C(=O)C3=C(CCCC3)C2=O)c(F)cc1Cl,inactive,
O=C(c1ccc(O)cc1O)c1ccc(O)cc1O,inactive,
CCCCC(CC)COC(=O)c1ccccc1C(=O)O (stereo not given),inactive,
O=C(Nc1ccc([N+](=O)[O-])cc1Cl)c1cc(Cl)ccc1O,,0.109 µM (active)
